{
  "source": "PubChem BioAssay AID1159580",
  "about": "(chemical genetic matrix, 2015)",
  "assay": "chemical genetic growth profiling, strain panel (AID 1159580);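 note: tested at 20 µM; growth read once vehicle control cultures reached saturation at 30 °C; 1 = growth at the plate median or of vehicle wells; lower values mean less growth of the strain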",
  "conditions": "S. cerevisiae deletion strains, growth OD",
  "key": {"[1]": {"conditions": "locus YDL101C, strain DUN1, active compounds read low"}, "[2]": {"conditions": "locus YHR030C, strain SLT2, active compounds read low"}},
  "note": "In all, about 5,500 compounds went through this assay and about 2,000 (36%) were called active. Another 18% or so got no clear call; they are omitted. Some of the results follow. A number with no mark means an inactive call. Cut-off read from the data, not from the text of the source: active = normalized growth mostly below about 0.91 (no sharp cut-off); inconclusive = no clear call, values can overlap the other calls; inactive = mostly above about 0.92.",
  "data": [
    {"smiles": "O=C(Nc1ccccc1SCc1cccc(C(F)(F)F)c1)c1c(F)cccc1Cl", "values": [
      {"measurement": "normalized growth", "setting": "locus YAL013W, strain DEP1, active compounds read low", "result": 1},
      {"measurement": "normalized growth", "setting": "locus YBR229C, strain ROT2, active compounds read low", "result": 1.03},
      {"measurement": "normalized growth", "setting": "[1]", "result": 1},
      {"measurement": "normalized growth", "setting": "locus YDR150W, strain NUM1, active compounds read low", "result": 1.01},
      {"measurement": "normalized growth", "setting": "locus YEL061C, strain CIN8, active compounds read low", "result": 1.03},
      {"measurement": "normalized growth", "setting": "locus YGR078C, strain PAC10, active compounds read low", "result": 1.02},
      {"measurement": "normalized growth", "setting": "[2]", "result": 1.01},
      {"measurement": "normalized growth", "setting": "locus YHR087W, strain rtc3, active compounds read low", "result": 0.998},
      {"measurement": "normalized growth", "setting": "locus YJL187C, strain SWE1, active compounds read low", "result": 1.02},
      {"measurement": "normalized growth", "setting": "locus YJR043C, strain POL32, active compounds read low", "result": 0.988},
      {"measurement": "normalized growth", "setting": "locus YJR075W, strain HOC1, active compounds read low", "result": 0.998},
      {"measurement": "normalized growth", "setting": "locus YLR039C, strain RIC1, active compounds read low", "result": 1.04},
      {"measurement": "normalized growth", "setting": "locus YLR058C, strain SHM2 (second series), active compounds read low", "result": 1.01},
      {"measurement": "normalized growth", "setting": "locus YLR085C, strain ARP6, active compounds read low", "result": 0.986},
      {"measurement": "normalized growth", "setting": "locus YLR262C, strain YPT6, active compounds read low", "result": 0.984},
      {"measurement": "normalized growth", "setting": "locus YML094W, strain GIM5, active compounds read low", "result": 1},
      {"measurement": "normalized growth", "setting": "locus YMR219W, strain ESC1, active compounds read low", "result": 1.02},
      {"measurement": "normalized growth", "setting": "locus YMR263W, strain SAP30, active compounds read low", "result": 0.991},
      {"measurement": "normalized growth", "setting": "locus YNL153C, strain GIM3, active compounds read low", "result": 1.02},
      {"measurement": "normalized growth", "setting": "locus YNL298W, strain CLA4 (second series), active compounds read low", "result": 1.04},
      {"measurement": "normalized growth", "setting": "locus YNL322C, strain KRE1, active compounds read low", "result": 1.02},
      {"measurement": "normalized growth", "setting": "locus YNR030W, strain Alg12, active compounds read low", "result": 0.984},
      {"measurement": "normalized growth", "setting": "locus YOL006C, strain TOP1, active compounds read low", "result": 0.963},
      {"measurement": "normalized growth", "setting": "locus YPL055C, strain LGE1, active compounds read low", "result": 1.02},
      {"measurement": "normalized growth", "setting": "locus YPL241C, strain CIN2, active compounds read low", "result": 1.01},
      {"measurement": "normalized growth", "setting": "locus YPR135W, strain CTF4, active compounds read low", "result": 0.942}
    ]},
    {"smiles": "Cc1cc(C(=O)N(c2ccccc2)C(C)C2CC2)c(Cl)cc1Cl", "note": "(configuration not stated)", "values": [
      {"measurement": "normalized growth", "setting": "locus YAR019C, strain CDC15, active compounds read low", "result": 0.987},
      {"measurement": "normalized growth", "setting": "locus YBL105C, strain PKC1, active compounds read low", "result": 0.984},
      {"measurement": "normalized growth", "setting": "locus YBR135W, strain CKS1, active compounds read low", "result": 0.984},
      {"measurement": "normalized growth", "setting": "locus YBR136W, strain MEC1, active compounds read low", "result": 0.987},
      {"measurement": "normalized growth", "setting": "locus YBR160W, strain CDC28, active compounds read low", "result": 0.991},
      {"measurement": "normalized growth", "setting": "locus YDL017W, strain CDC7, active compounds read low", "result": 0.978},
      {"measurement": "normalized growth", "setting": "locus YDL028C, strain MPS1, active compounds read low", "result": 0.982},
      {"measurement": "normalized growth", "setting": "[1]", "result": 0.98},
      {"measurement": "normalized growth", "setting": "locus YDL108W, strain KIN28, active compounds read low", "result": 0.978},
      {"measurement": "normalized growth", "setting": "locus YDL132W, strain cdc53, active compounds read low", "result": 0.973},
      {"measurement": "normalized growth", "setting": "locus YDL214C, strain PRR2, active compounds read low", "result": 0.955},
      {"measurement": "normalized growth", "setting": "locus YDR052C, strain DBF4, active compounds read low", "result": 0.985},
      {"measurement": "normalized growth", "setting": "locus YDR054C, strain cdc34, active compounds read low", "result": 0.966},
      {"measurement": "normalized growth", "setting": "locus YDR226W, strain ADK1, active compounds read low", "result": 0.971},
      {"measurement": "normalized growth", "setting": "locus YDR477W, strain SNF1, active compounds read low", "result": 0.942},
      {"measurement": "normalized growth", "setting": "locus YER123W, strain YCK3, active compounds read low", "result": 0.943},
      {"measurement": "normalized growth", "setting": "locus YER133W, strain GLC7, active compounds read low", "result": 0.938},
      {"measurement": "normalized growth", "setting": "locus YFL009W, strain cdc4, active compounds read low", "result": 0.973},
      {"measurement": "normalized growth", "setting": "locus YFL029C, strain CAK1, active compounds read low", "result": 0.984},
      {"measurement": "normalized growth", "setting": "locus YFR003C, strain YPI1, active compounds read low", "result": 0.979},
      {"measurement": "normalized growth", "setting": "locus YFR019W, strain FAB1, active compounds read low", "result": 0.968},
      {"measurement": "normalized growth", "setting": "locus YFR028C, strain CDC14, active compounds read low", "result": 0.979},
      {"measurement": "normalized growth", "setting": "locus YGR040W, strain KSS1, active compounds read low", "result": 0.944},
      {"measurement": "normalized growth", "setting": "locus YGR052W, strain FMP48, active compounds read low", "result": 0.949},
      {"measurement": "normalized growth", "setting": "locus YGR092W, strain DBF2, active compounds read low", "result": 0.989},
      {"measurement": "normalized growth", "setting": "[2]", "result": "0.8 (active)"},
      {"measurement": "normalized growth", "setting": "locus YHR079C, strain IRE1, active compounds read low", "result": 0.97},
      {"measurement": "normalized growth", "setting": "locus YHR082C, strain KSP1, active compounds read low", "result": 0.99},
      {"measurement": "normalized growth", "setting": "locus YHR205W, strain SCH9, active compounds read low", "result": 0.985},
      {"measurement": "normalized growth", "setting": "locus YIL147C, strain SLN1, active compounds read low", "result": 0.983},
      {"measurement": "normalized growth", "setting": "locus YJL095W, strain BCK1, active compounds read low", "result": 0.939},
      {"measurement": "normalized growth", "setting": "locus YJL128C, strain PBS2, active compounds read low", "result": 0.92},
      {"measurement": "normalized growth", "setting": "locus YJL157C, strain FAR1, active compounds read low", "result": 0.957},
      {"measurement": "normalized growth", "setting": "locus YJR016C, strain ILV3, active compounds read low", "result": 0.976},
      {"measurement": "normalized growth", "setting": "locus YJR066W, strain TOR1 (second series), active compounds read low", "result": 0.921},
      {"measurement": "normalized growth", "setting": "locus YJR066W, strain TOR1, active compounds read low", "result": 1.03},
      {"measurement": "normalized growth", "setting": "locus YKL048C, strain ELM1, active compounds read low", "result": 0.966},
      {"measurement": "normalized growth", "setting": "locus YKL067W, strain YNK1, active compounds read low", "result": 0.955},
      {"measurement": "normalized growth", "setting": "locus YKL101W, strain HSL1, active compounds read low", "result": 0.953},
      {"measurement": "normalized growth", "setting": "locus YKL193C, strain SDS22, active compounds read low", "result": 0.977},
      {"measurement": "normalized growth", "setting": "locus YKL203C, strain TOR2, active compounds read low", "result": 1.01},
      {"measurement": "normalized growth", "setting": "locus YLR113W, strain HOG1, active compounds read low", "result": "0.808 (active)"},
      {"measurement": "normalized growth", "setting": "locus YLR133W, strain CKI1, active compounds read low", "result": 0.965},
      {"measurement": "normalized growth", "setting": "locus YLR403W, strain SFP1, active compounds read low", "result": 0.993},
      {"measurement": "normalized growth", "setting": "locus YML070W, strain DAK1, active compounds read low", "result": 0.925},
      {"measurement": "normalized growth", "setting": "locus YMR001C, strain CDC5, active compounds read low", "result": 0.982},
      {"measurement": "normalized growth", "setting": "locus YMR205C, strain PFK2 (second series), active compounds read low", "result": 0.958},
      {"measurement": "normalized growth", "setting": "locus YMR277W, strain FCP1, active compounds read low", "result": 0.972},
      {"measurement": "normalized growth", "setting": "locus YNL006W, strain LST8, active compounds read low", "result": 0.989},
      {"measurement": "normalized growth", "setting": "locus YNL020C, strain ARK1, active compounds read low", "result": 0.95},
      {"measurement": "normalized growth", "setting": "locus YNL161W, strain CBK1, active compounds read low", "result": 0.979},
      {"measurement": "normalized growth", "setting": "locus YNL183C, strain NPR1, active compounds read low", "result": 1.02},
      {"measurement": "normalized growth", "setting": "locus YNL207W, strain RIO2, active compounds read low", "result": 0.978},
      {"measurement": "normalized growth", "setting": "locus YNL222W, strain SSU72, active compounds read low", "result": 0.988},
      {"measurement": "normalized growth", "setting": "locus YNL307C, strain MCK1 (second series), active compounds read low", "result": 0.941},
      {"measurement": "normalized growth", "setting": "locus YOL078W, strain AVO1, active compounds read low", "result": 0.98},
      {"measurement": "normalized growth", "setting": "locus YOL136C, strain PFK27, active compounds read low", "result": 0.936},
      {"measurement": "normalized growth", "setting": "locus YOR061W, strain CKA2, active compounds read low", "result": 0.958},
      {"measurement": "normalized growth", "setting": "locus YOR119C, strain RIO1, active compounds read low", "result": 1.02},
      {"measurement": "normalized growth", "setting": "locus YOR231W, strain MKK1, active compounds read low", "result": 0.95},
      {"measurement": "normalized growth", "setting": "locus YOR329C, strain SCD5, active compounds read low", "result": 0.984},
      {"measurement": "normalized growth", "setting": "locus YPL031C, strain PHO85, active compounds read low", "result": 0.939},
      {"measurement": "normalized growth", "setting": "locus YPL153C, strain RAD53, active compounds read low", "result": 0.921},
      {"measurement": "normalized growth", "setting": "locus YPL204W, strain HRR25, active compounds read low", "result": 0.918},
      {"measurement": "normalized growth", "setting": "locus YPL209C, strain IPL1, active compounds read low", "result": 0.985},
      {"measurement": "normalized growth", "setting": "locus YPL256C, strain CLN2, active compounds read low", "result": "0.848 (active)"},
      {"measurement": "normalized growth", "setting": "locus YPR025C, strain CCL1, active compounds read low", "result": 0.991},
      {"measurement": "normalized growth", "setting": "locus YPR106W, strain ISR1, active compounds read low", "result": 0.982},
      {"measurement": "normalized growth", "setting": "locus YPR111W, strain DBF20, active compounds read low", "result": 0.97},
      {"measurement": "normalized growth", "setting": "strain NNK1, active compounds read low", "result": 0.976},
      {"measurement": "normalized growth", "setting": "strain TSCII, active compounds read low", "result": 0.983}
    ]}
  ]
}
